Source: PubChem
Hits are enriched below; roughly 7.3% of the tested compounds scored in any of these assays.
Rab9 prom act: qHTS Assay for Rab9 Promoter Activators | Huh7 Rab9 promoter-luciferase reporter, luminescence, 24 h | Potency, µM (doses to about 9.22 µM), without a hit: at the highest dose activation, negative = inhibition, actives largely listed as activators | 320,000 compounds, 2.8% hits | AID 485297, 2010; note: % of control where 0% means no effect; nearly all actives have a fitted effect of over 60% in size
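Huh7 cells stably carrying a Rab9 promoter-luciferase reporter, 1500 cells per well in OP-MEM I with 10% FBS, treated with compound 24 hours at 37C. Luciferase activity read by luminescence after 10 minutes with Amplite reagent.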
SMN2 splice enh: qHTS Assay for Enhancers of SMN2 Splice Variant Expression | AID 1458, 2008 | Potency, µM (titrated, usually from 46.1 µM), for inactives: at the highest dose activity change, positive = activation, most hits filed as activators | 210,000 compounds, 2.8% hits | HEK293 SMN2-luciferase splicing reporter, luminescence, 30-36 h; note: % of control where 0% means no effect; nearly all actives have a fitted effect of over 55% in size
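HEK293 cells carry an SMN2 minigene-luciferase reporter in which exon 7 inclusion puts luciferase in frame. Cells were seeded at 2000 cells/well, attached for 10-12 hours, then exposed to compounds for 30-36 hours at 37C before ONE-Glo luminescence.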
FLuc counter: qHTS profiling assay for firefly luciferase inhibitor/activator using purifed enzyme and Km concentrations of substrates (counterscreen for miR-21 project); purified FLuc, Km substrates, luminescence inhibition; Potency, µM (series often up to 57.5 µM), for the others: top-dose activity change, negative = inhibition, usual class: inhibitors; 360,000 compounds, 6.9% hits; AID 588342, 2011;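 note: plate controls were vehicle for no effect and reference inhibitor for full effect; nearly all actives have a fitted effect of over 55% in size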
Target sequence (P08659 whole entry, looked up): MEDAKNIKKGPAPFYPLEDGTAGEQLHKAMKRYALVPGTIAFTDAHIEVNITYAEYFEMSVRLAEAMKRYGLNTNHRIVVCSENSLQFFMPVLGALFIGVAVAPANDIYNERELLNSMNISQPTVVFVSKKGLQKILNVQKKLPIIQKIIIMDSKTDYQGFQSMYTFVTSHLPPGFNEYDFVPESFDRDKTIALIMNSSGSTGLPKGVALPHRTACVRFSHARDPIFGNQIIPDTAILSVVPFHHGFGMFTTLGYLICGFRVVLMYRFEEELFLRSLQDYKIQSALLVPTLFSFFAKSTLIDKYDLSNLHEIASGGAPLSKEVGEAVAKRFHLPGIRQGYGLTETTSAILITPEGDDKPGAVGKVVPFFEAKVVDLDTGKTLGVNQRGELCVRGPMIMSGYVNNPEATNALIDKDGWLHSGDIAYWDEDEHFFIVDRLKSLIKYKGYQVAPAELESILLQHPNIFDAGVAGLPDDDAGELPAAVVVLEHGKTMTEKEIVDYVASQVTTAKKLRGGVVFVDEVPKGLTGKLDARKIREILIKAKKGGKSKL
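Purified P. pyralis luciferase, 10 nM final, with Km-level 10 uM D-luciferin and 10 uM ATP in 50 mM Tris acetate pH 7.5, 10 mM Mg acetate, 0.01% Tween-20, 0.05% BSA; 6-point qHTS titration about 60 µM downward; luminescence read.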
NPC1 prom act: qHTS Assay for NPC1 Promoter Activators. AID 485313, 2010. 320,000 compounds, 2.4% hits. Huh7 NPC1 promoter luciferase reporter, 24 h. Potency, µM (doses to about 9.22 µM), for inactives: at the top dose activation, hits mostly activators; note: % of control where 0% means no effect; nearly all actives have a fitted effect of over 60% in size
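Compounds in DMSO were transferred onto Huh7 NPC1-luciferase reporter cells pre-incubated 2 h; after 24 h at 37 °C, Amplite reagent was dispensed and luminescence recorded 10 min later.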
Luc counter: Counterscreen for Luciferase (Kinase-Glo TM) Inhibition; Luciferin 4-monooxygenase (Photuris pensylvanica), Q27757; Kinase-Glo luciferase, ATP luminescence, 8 min; 200,000 compounds, 0.28% hits; AID 1379, 2008; Potency, µM (doses to about 38.3 µM), for the others: at the highest dose activity change, negative = inhibition, hits mostly inhibitors; note: % is set by controls: 0 for no effect and ±100 for the full control effect; nearly all actives have a fitted effect of over 60% in size
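Light output from Kinase-Glo luciferase with luciferin and 10 uM ATP in 50 mM imidazole pH 7.2, KCl, MgCl2, Tween 20, BSA; compound pin-delivered, 8-min ambient incubation, then luminescence read.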
* hit, by the source's call; ? = inconclusive; nt = not tested or not shown; [ ] = another dose, or the depositor's remark. Calls come from the whole dose curve; as a rule, active = well fitted curve in the direction sought with a large enough effect; inconclusive = small, poorly fitted or top-dose-only effect, or another doubt; inactive = no such curve, though single readings can be large; an effect the other way counts as inactive or inconclusive. Potency is the fitted concentration of half-maximal effect.

SMILES	Rab9 prom act	SMN2 splice enh	FLuc counter	NPC1 prom act	Luc counter
Cc1cccc(-n2ncc3c(Nc4ccc(C)c(Cl)c4)ncnc32)c1	nt	nt	-19%	nt	nt
Oc1ccc(N=Nc2nc(-c3ccccc3)c(-c3ccccc3)[nH]2)cc1	-5%	?	?	0%	1%
c1cc2cc(-c3c(-c4ccc5c(c4)OCO5)noc3-c3ccsc3)ccc2[nH]1	?	nt	11µM*	?	nt
CNc1nnc(-c2ccc(N(C)C)cc2)s1	0.45µM*	2.8µM*	2.1µM*	0.56µM*	-12%
O=C(Nc1cccc(-c2cn3cccnc3n2)c1)c1ccco1	0%	4%	?	2%	1%
CCN(CC)S(=O)(=O)c1ccc2nc(NC(=O)c3ccco3)sc2c1	8%	12%	19µM*	16%	-2%
CCOC(=O)COc1ccsc1C(=O)OC	3%	0%	0%	2%	-2%
OCc1cn(Cc2ccc(O)c3ncccc23)cn1	5%	nt	0%	-1%	nt
CC(C)Oc1ccc2c(=O)c(-c3ccccc3)coc2c1	0.89µM*	3.2µM*	1.7µM*	0.79µM*	-5%
Nc1n[nH]c(N)c1N=Nc1cccc(F)c1	-3%	18%	24µM*	2%	8%
CCN(CC)CCNC(=O)c1ccc(NS(C)(=O)=O)cc1	0%[46.1 µM]	nt	nt	2%[46.1 µM]	nt
COc1cc(C2NC(=S)NC(C)=C2C(=O)Nc2ccc(C)cc2)ccc1O (centres undefined)	2.2µM*	nt	?	?	3%
C/C(=N\NC(=O)c1ccncc1)c1ccc(NC(=O)c2ccc(Cl)cc2)cc1	27%	nt	nt	8%	nt
O=C(Oc1ccc2c(c1)OCC2=O)c1ccccc1	0%	11%	27µM*	-1%	-2%
Cc1ccc(NCCC(=O)c2cccs2)cc1Cl	1%	5%	?	8%	-3%
CCc1ccccc1Nc1cc(C(=O)NCc2ccccn2)c2ccccc2n1	-1%	-6%	17µM*	1%	-3%
COc1ccccc1C(=O)NCCSc1c(C)[nH]c2ccccc12	nt	-4%	-17%	nt	nt
Fc1cccc(-c2nnn3c2nc(Cl)c2ccccc23)c1	-1%	1%	1.7µM*	-4%	-7%
CCc1ccc(/C=C/C(=O)c2ccc(S(=O)(=O)N(C)C)cc2)cc1	6%	-30%	-10%	2%	1%
O=C(CSc1nc2ccsc2c(=O)n1Cc1ccccc1F)NCc1ccccc1	nt	nt	-6%	nt	nt
CCOC(=O)c1ccc(NC(=O)C(CC)Sc2nc3ncccc3o2)cc1 (centres undefined)	nt	nt	-15%	nt	nt
O=C(CN1C(=O)S/C(=C\c2ccc(Cl)cc2)C1=O)NC1C=CS(=O)(=O)C1 (centres undefined)	0%	nt	2%	-4%	nt
Cn1cc(S(=O)(=O)c2ccccc2)c(=O)c2cc(F)c(N3CCCCCC3)cc21	nt	nt	0%	nt	nt
Oc1ccc(/C=C/c2nc(-c3ccccc3O)n(-c3ccccc3)n2)cc1	5%	-16%	17µM*	-4%	-6%
CC(C)(C)OC(=O)N/N=C\c1ccc([N+](=O)[O-])s1	17%	-55%	27µM*	23%	3%
SMILES	Rab9 prom act	SMN2 splice enh	FLuc counter	NPC1 prom act	Luc counter
CN(C)S(=O)(=O)Oc1cccc(C(=O)Nc2cccc(Cl)c2)c1	?	?	13µM*	?	1%
Cc1oc2cc3oc(=O)c(CCC(=O)N(C)CC(=O)O)c(C)c3cc2c1C	-7%	nt	7.6µM*	-4%	nt
COc1ccc2occ(C(=O)c3cccs3)c2c1	?	-12%	6µM*	?	-10%
CCc1cccc(C)c1NC(=O)CN1CCN(Cc2ccccc2Cl)S1(=O)=O	nt	nt	-3%	nt	nt
COc1ccc2c(c1)c1c(c(=O)n(-c3ccc(F)c(Cl)c3)c(=O)n1CC(=O)N1CCCC1)n2C	nt	nt	3%	nt	nt
CC(/C=N/NC(=O)c1cc(C(C)(C)C)[nH]n1)=C\c1ccccc1	-1%	16%	?	-1%	0%
CC(=O)Nc1ccc2nc(SCc3ccccc3)sc2c1	nt	nt	13µM*	nt	nt
COc1cc(OC)c(NS(=O)(=O)c2c(C(=O)N3CCCCCC3)c(C)n(C)c2C)cc1Cl	nt	nt	-8%	nt	nt
O=C(CSCc1ccccc1)N1CCN(c2ccc(F)cc2)CC1	14%	-2%	-18%	13%	-3%
CN1c2ccc(Cl)cc2-c2nc(SCC(=O)NCc3ccc(F)cc3)ncc2S1(=O)=O	nt	nt	-2%	nt	nt
Oc1oc(-c2ccco2)nc1C=Nc1ccccc1	11%	nt	-5%[2.3 µM]	-2%	4%
O=S(=O)(Nc1ccc(Cl)cc1)c1cccc(S(=O)(=O)c2ccc(Cl)c(Cl)c2)c1	nt	-5%	?	nt	nt
CCCCn1cc(S(=O)(=O)c2ccc(CC)cc2)c(=O)c2cc(F)c(N3CCOCC3)cc21	nt	nt	-8%	nt	nt
CCC(CC)C(=O)Nc1cccc(C(=O)Nc2ccc3c(c2)OCO3)c1	18%	8.9µM*	?	27%	0%
CC(=O)Nc1ccc2c(c1)C(=O)c1ccccc1C2=O	0.71µM*	13µM*	4.8µM*	1.6µM*	-6%
Cc1noc(NS(=O)(=O)c2ccc(NC(=O)c3ccc(Br)cc3)cc2)c1C	nt	-1%	21µM*	nt	nt
COc1cccc2[nH]c(=O)c(-c3ccccc3)cc12	2.8µM*	nt	12µM*	3.5µM*	nt
CCc1ccc(C2=NN(C(=O)OC)C(O)(C(F)(F)F)C2)cc1 (centres undefined)	0.63µM*	-2%	2.7µM*	0.45µM*	-11%
COCCCN1C(=O)c2ccc(C(=O)Nc3ccc(OC)cc3)cc2C1=O	17%	1%	8.5µM*	-5%	12%
O=C(CN1C(=O)COc2ccc(S(=O)(=O)N3CCCC3)cc21)N1CCN(c2ccccc2F)CC1	nt	3%	-2%	nt	nt
COc1cccc(/C=N/N2CCOCC2)c1O	?	nt	6.7µM*	30%	nt
COc1cccc(NC(=O)Nc2nnc(Cc3ccccc3)s2)c1	18%	nt	-3%	1%	nt
CC(C)c1ccc(NC(=S)NC2CCCCCC2)cc1	?	13µM*	17µM*	?	2%
CCCc1nnc(NC(=O)c2cccc(OC)c2)s1	4.5µM*	?	24µM*	3.2µM*	-3%
CC(C)(C)Nc1nc(-c2ccc3c(c2)CCN3C(=O)C2CC2)cs1	?	nt	3µM*	1.8µM*	nt
Cc1ccn2cc(-c3cccc(NC(=O)c4cccs4)c3)nc2c1	?	?	2.4µM*	19%	-5%
COc1ccc(NC(=O)c2cccc(OS(=O)(=O)N(C)C)c2)cc1	2µM*	11µM*	6µM*	1.6µM*	-3%
COc1ccc2c(c1)CCc1c(C(=O)Nc3ccccc3C(F)(F)F)noc1-2	nt	20%	0%	nt	nt
